DAX1 StAR inh: DAX1 (NR0B1) inhibitors on StAR promoter, primary screen, cell-based, luminescence, SF-1 (NR5A1), full-length DAX-1. HEK293T StAR-luciferase reporter, SF-1/DAX-1 repression relief. inhibition, % at 6.8 µM. 370,000 compounds, 1.1% hits;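 active = inhibition above the mean over all tested compounds plus 3 SD, cut at about 3.6% in these data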;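 note: 0% = DAX-1 cells with DMSO and 100% = cells lacking DAX-1 with DMSO; higher inhibition means more luminescence from relief of DAX-1 repression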
ssDAF12 agonist: S. stercoralis DAF-12 nuclear receptor activators, primary screen, cell-based, luminescence, HEK293, GRIP1 co-expression, lit1-tk-luc | Nuclear hormone receptor DAF-12 (Strongyloides stercoralis) | HEK293 ssDAF-12/GRIP1 lit1-tk-luc reporter; % of 3 µM dafachronic acid response | activation, % at 6.8 µM | 370,000 compounds, 1% hits;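 active = activation above the mean over all tested compounds plus 3 SD, cut at about 0.9% in these data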;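 note: 0% = DMSO-only wells and 100% = 3 µM delta7-dafachronic acid wells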
hcDAF12 agonist: H. contortus DAF-12 nuclear receptor activators, primary screen, cell-based, luminescence, HEK293, lit1-tk-luc reporter; activation, % at 6.8 µM; HEK293 hcDAF-12 lit1-tk-luc reporter; 0% DMSO, 100% Δ7-dafachronic acid; 370,000 compounds, 1.4% hits;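 active = activation above the mean of all tested compounds plus 3 SD, cut at about 5.5% in these data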;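 note: 100% = response to 3 µM Δ7-dafachronic acid high control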
hgDAF-12 ag: H. glycines DAF-12 receptor agonists, primary screen, cell-based, luminescence, HEK293, GAL4 fusion, UAS-luciferase | Nuclear hormone receptor DAF-12 (Heterodera glycines), GAL4 fusion | HEK293 GAL4-hgDAF12 UAS-luciferase reporter, agonist luminescence; normalized to butyrate control | activation, % at 6.8 µM | 370,000 compounds, 1.8% hits | AID 687014, 2013;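 active = activation above a cutoff set at the mean of all screened compounds plus 3 SD, cut at about 10% in these data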;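 note: 0% = DMSO wells and 100% = sodium butyrate wells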
SMARCA2 activ: SMARCA2 (BRM) function activators, primary screen, cell-based, luminescence, high throughput; MG213 cells, MMTV-luciferase reporter, dexamethasone, overnight; activation, % at 9.1 µM; 370,000 compounds, 1% hits; in the data active = activation above about 7.8%;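 note: 0% = vehicle wells and 100% = reference activator wells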
SMARCA2 conf: SMARCA2 (BRM) function activators, confirmation, cell-based, luminescence, triplicate; 3,500 compounds, 30% hits; MG213 cells, MMTV-luciferase with dexamethasone, overnight; MG213 cells expressing E1A, Rb sequestered; DMSO wells 0%, reference activator 100%; activation, % at 9.1 µM; shares compounds with SMARCA2 activ; AID 652260, 2013;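 active = activation above its plate's cutoff, the mean activation of tested wells plus 3 SD, cut at about 7.9% in these data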
VP16 Luc act: GAL4-VP16 luciferase reporter activation, counter-screen for SMARCA2 (BRM) activator project, cell-based, pG5luc, luminescence, high throughput; HEK293 GAL4-VP16 pG5luc reporter; scaled: DMSO wells 0%, SAHA wells 100%; activation, % at 9.1 µM; shares compounds with SMARCA2 activ; 3,500 compounds, 41% hits;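 active = activation above the solvent-only control well mean plus 3 SD, averaged across control plates, cut at about 5.2% in these data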
* marks the source's active call; other numbers are inactive results; . = no result shown. Rows were chosen to be rich in hits. Some 4.2% of all compounds tested hit in one or more screens of this group.

SMILES	DAX1 StAR inh	ssDAF12 agonist	hcDAF12 agonist	hgDAF-12 ag	SMARCA2 activ	SMARCA2 conf	VP16 Luc act
Cc1ccc(C2=[N+]([O-])C(C)(C)N(O)C2(C)C)cc1	0	-2	0	-1	-4	.	.
OCC#CCSc1nnc(-c2ccncc2)o1	-1	-1	0	3	-3	.	.
O=c1c2ccccc2nc2sc(Nc3ccc(F)cc3)nn12	1	0	3	6	4	.	.
O=C(c1ccco1)N1CCN(Cc2c(F)cccc2Cl)CC1	1	-1	2	3	8.8*	7	7.9*
FC(F)(F)c1cccc(-c2nc(-c3ccncc3)no2)c1	1	-1	0	6	9.2*	6	4
COc1ccc(NC(=O)c2cccc3c(Br)cccc23)cc1	0	0	1	2	-2	.	.
Cc1cc(C(=O)C(=O)N(C)C)c(C)n1-c1ccc(Cl)c(Cl)c1	-1	-1	-2	-4	-5	.	.
Cc1ccccc1CN1[C@@H](C)[C@H](c2ccccc2)Oc2cccc(NCC(C)C)c2S1(=O)=O	2	-1	4	0	-3	.	.
O=C(OCC(=O)N1CCN(S(=O)(=O)c2ccc(Cl)cc2)CC1)c1ccc([N+](=O)[O-])o1	0	0	0	2	8.9*	3	4
CC(C)N1CCCCC(NC(=O)c2cccc(C(F)(F)F)c2)C1=O (stereo unspecified)	-1	-1	1	-5	8.8*	1	0
Cc1cnc(C(=O)Nc2nnc(C3CC3)s2)cn1	1	-1	2	0	8.8*	-1	2
Cc1c(/C=N/NC(=O)c2ccc(Br)o2)cnn1C	1	0	6.2*	9	14*	2	1
COc1ccc(C2=Nn3c(nnc3-c3ccccc3C(F)(F)F)SC2)cc1OC1CCOC1 (stereo unspecified)	-1	-2	-2	-1	8.4*	16*	5.9*
CCC(CO)Nc1cccc2c1S(=O)(=O)N(Cc1cn(Cc3ccc(C(F)(F)F)cc3)nn1)Cc1ccccc1O2 (stereo unspecified)	-1	-2	-2	-4	5	.	.
O=C1CSc2ccc(C(=O)NCCC3=CCCCC3)cc2N1	0	-2	0	5	9.8*	1	6.8*
CCOC(=O)[C@@]12CCC3=C1N(CCC3)C(=O)[C@H](CC(=O)NCc1cccc(C(F)(F)F)c1)C2	-2	-2	-2	-1	-3	.	.
N#Cc1ccc(NC(=O)OC2CC3CC2[C@H]2CCCCN2[C@H]3Cc2ccccc2)cc1 (stereo partly specified)	-1	0	-2	0	-1	.	.
CCN(CC)S(=O)(=O)c1ccc(NC(=O)CCC2CCCCC2)cc1	0	-1	-1	5	9.4*	5	1
O=C(c1ccccc1)n1ccn(-c2ccccc2)c1=S	-1	-2	0	1	-1	.	.
CCOC(=O)C1CCCCN1Cc1cccc(F)c1 (stereo unspecified)	0	-1	0	-1	8.8*	1	0
COc1ccc2[nH]c3c(=S)nc[nH]c3c2c1	0	-1	1	5	9.7*	6	3
O=C(NCc1ccc(F)cc1)c1c2c(nc3ccccc13)CCC2	4.5*	0	3	4	9.4*	3	2
COc1ccc(OC)c(S(=O)(=O)N2CCC(C(=O)Nc3cccc(C)c3C)CC2)c1	-1	-1	-1	0	8.4*	-2	1
COC(=O)[C@]12C[C@H](CC(=O)N3CCCC3)C(=O)N(CCC3=CCCCC3)C1=C[C@H](COCc1ccccc1)O[C@@H]2C	-1	-1	-2	-1	0	.	.
C=CCCC1CN(Cc2ccc(OC)cc2)S(=O)(=O)c2c(Oc3ccc(OC)cc3)cccc2O1 (stereo unspecified)	0	-1	-1	1	-1	.	.
SMILES	DAX1 StAR inh	ssDAF12 agonist	hcDAF12 agonist	hgDAF-12 ag	SMARCA2 activ	SMARCA2 conf	VP16 Luc act
CCN1C(=O)/C(=C2/C(=O)N3c4c(cc(OC(C)=O)cc42)C(C)=CC3(C)C)SC1=S	0	-1	2	3	10*	1	0
CC(=O)C1=C(C)N(Cc2ccc(F)cc2)C(=S)NC1c1cccc(Cl)c1 (stereo unspecified)	-1	-1	-1	0	-1	.	.
COc1ccc(C)cc1NC(=O)c1ccccc1NS(=O)(=O)c1cccc2cccnc12	0	-1	3	0	8.1*	-3	-1
C#CCN1CC(COc2ccccc2)Oc2cccc(Oc3ccc(SC)c(C)c3)c2S1(=O)=O (stereo unspecified)	3	0	1	1	-4	.	.
O=C(/C=C/c1ccc(F)cc1)NC(=S)Nc1ccccc1O	0	-1	-1	3	1	.	.
CC(C)C[C@H]1CN([C@@H](Cc2ccc(O)cc2)CN2CCCC2CN2C(=S)NC[C@@H]2Cc2ccccc2)C(=S)N1CC1CCCCC1 (stereo partly specified)	-1	-1	1	0	8.0*	-3	-1
COC(=O)c1ccc(C(=O)OC)c(NC(=S)N2CCN(c3cccc(Cl)c3)CC2)c1	1	-1	-2	0	11*	-6	-1
CCOC(=O)C1CCN(Cc2nc3ccc([N+](=O)[O-])cc3c(=O)n2-c2ccc(OC)cc2OC)CC1	0	-1	2	1	9.1*	0	2
COC(=O)[C@H](C(C)C)N(Cc1cn(CC2CCCCC2)nn1)S(=O)(=O)c1ccc(F)cc1Br	-2	-2	-1	-1	0	.	.
Cc1ccc(CSc2nc3c(c(N(C)C)n2)CCCC3)cc1	-1	-2	-2	3	-1	.	.
COC(=O)c1nn(-c2ccc3c(c2)OCO3)cc1O	2	-1	3	5	9.0*	13*	11*
c1ccc(CSc2nnc(-c3cccnc3)o2)cc1	1	-1	0	9	6	.	.
CCC1Cc2[nH]c(=S)[nH]c(=O)c2C(c2ccc(Cl)cc2)O1 (stereo unspecified)	0	-1	0	-3	-2	.	.
[O-][n+]1cc(Cl)cc(Cl)c1	0	-1	1	0	-3	.	.

Source: PubChem BioAssay (The Scripps Research Institute Molecular Screening Center)
